# Measured values taken from PubChem BioAssay AID652040 (Broad Institute, 2013).
# Results with a measured potency or affinity are listed apart. Activity calls are given as the source filed them.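 How the source made its calls: active means falling luciferase signal whose fitted half-maximal concentration is at most twice the top tested dose; inconclusive means flat inhibition between 30 and 70% or a poor curve fit; inactive means the rest.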
# Assay: off-target signal loss in HeLa-CEM21 co-culture – HeLa F-luc CTL cells, cherry-picked, counter-screen for HIV-1 Env fusion inhibitor project, dose response (AID 652040);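 further: 0% = median of neutral control wells and -100% = doxycycline 40 µg/mL wells; more negative values mean stronger loss of luciferase signal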
# Settings: HeLa-F-luc CTL cells with CEM21, firefly luciferase counterscreen; series mostly up to 35 µM
Structure (SMILES),outcome,"activity change, negative = inhibition"
Cc1nn(C)c(C)c1CN(C)S(=O)(=O)c1ccc2ccccc2c1,inactive,–
COc1cc(CSc2nnnn2-c2ccc(C)cc2)cc(OC)c1OC,inactive,–
C=CCNc1nc2c(c(=O)n(C)c(=O)n2C)n1CCCCCC,inactive,–
CCN1C(=O)[C@H]2[C@@H](c3ccc(C(F)(F)F)cc3)N[C@]3(CCCN(Cc4ccccc4)C3=O)[C@H]2C1=O,inactive,–
CN(C(=O)c1cccc(NC(=O)Cc2cccc(NC(=O)C3CCCN(C(=O)C4CCC4)C3)c2)c1)C1CCC1 (stereo not given),inactive,–
N#Cc1ccc(CN2CCN(C(=O)CNC(=O)Cc3cccc4ccccc34)CC2)cc1,inactive,–
COCCCNC(=O)c1sc2ncnc(N3CCc4ccccc4C3)c2c1C,inactive,–
COc1ccc(-c2cc(C3CCN(c4cc(Cl)nc(N)n4)CC3)[nH]n2)cc1,inactive,–
O=C(NCc1ccccc1)[C@@H]1CCCN1C(=O)[C@@H]1CCCN1C(=O)c1cccc2ccccc12,inactive,–
CC1CN(S(=O)(=O)c2cc(C(=O)NCCC3=CCCCC3)ccc2Cl)CC(C)O1 (stereo not given),inactive,–
CCCCOCCCNc1ncnc2c1[nH]c1ccccc12,inactive,–
Cc1ccc(Cn2ncc3c(N4CCN(Cc5ccc(Cl)cc5)CC4)ncnc32)cc1,inactive,–
CCCCCn1c(C(C)NC(=O)CCC)nc2ccccc21 (stereo not given),inactive,–
O=C(c1ccccc1)N1CCC(c2nc(-c3ccc(S(=O)(=O)NCC4CCCO4)cc3)no2)CC1 (stereo not given),inactive,–
Cc1cc(C(=O)N2CCC(C(=O)O)CC2)c(C(F)(F)F)o1,inactive,–
C=CCN1C(=S)CC(c2ccccc2)=Nc2ccccc21,inactive,–
O=C(c1ccc(Cl)s1)N1CCN(c2nc3ccccc3s2)CC1,inactive,–
CCc1cc2c(NCc3ccco3)ncnc2s1,inactive,–
COc1ccc2[nH]c3c(N4CCC(O)(c5cccc(C(F)(F)F)c5)CC4)ncnc3c2c1,inactive,–
CCOC(=O)[C@]12CCC=C1N(Cc1ccc3c(c1)OCO3)C(=O)[C@H](CC(=O)NCC13CC4CC(CC(C4)C1)C3)C2,inactive,–

Structure (SMILES),outcome,"activity change, negative = inhibition"
Cc1cccc(C)c1NC(=O)N1CCN(c2nc3ccccc3s2)CC1,inactive,–
C[C@@H]1CN([C@H](C)CO)C(=O)c2cccc(NC(=O)c3ccncc3)c2O[C@@H]1CN(C)Cc1ccc(C(=O)O)cc1,inactive,–
COC(=O)C1CCN(C(=O)COC(=O)c2cc(S(=O)(=O)N3CCOCC3)ccc2C)CC1,inactive,–
O=C(COC(=O)c1cc(S(=O)(=O)N2CCOCC2)ccc1O)NCc1ccc2c(c1)OCO2,inactive,–
CCN(C1CCCCC1)S(=O)(=O)c1ccc(S(=O)(=O)NCc2ccncc2)cc1,inactive,–
CC(C)OCCCn1c(=S)[nH]c2ccc(N3CCOCC3)cc2c1=O,inactive,–
Oc1ccc(C=NNc2ccccn2)c(O)c1,inactive,–
O=C(NCCCN1CCc2ccccc2C1)Nc1ccc(Cl)cc1,inactive,–
CCCCCCCCN1C(=O)[C@H](CC(=O)NCc2cccs2)C[C@@]2(C(=O)OCC)CCCC=C12,inactive,–
CCc1ccc(Nc2n[n+](-c3ccccc3)c(-c3c(Cl)cccc3Cl)s2)cc1,inactive,–
CC1CCC(C(C)C)C(OC(=O)Cn2c(-c3ccc(Cl)cc3)[n+](C)c3ccccc32)C1 (stereo not given),–,55.5% [at 8 µM] (inactive)
CC(C)(C)c1ccc(-c2noc(CCC(=O)NCC3CCCO3)n2)cc1 (stereo not given),inactive,–
COc1ccc2c(c1)[nH]c1c(N3CCN(Cc4ccc5c(c4)OCO5)CC3)ncnc12,inactive,–
COc1ccc(S(=O)(=O)N2CCCCC2)cc1NC(=O)CCCOc1ccc(C)cc1,inactive,–
COc1ccccc1OCC(=O)c1[nH]c(C)c(C(C)=O)c1C,inactive,–
CCOc1ccccc1C(=O)NCC(=O)NNC(=O)CN(C)S(=O)(=O)c1ccc(Cl)cc1,inactive,–
CC(C)(C)OC(=O)N1CCc2onc(-c3ccc(Br)cc3)c2C1=O,inactive,–
Cc1cc(C(=O)NC2CCCc3c2cnn3-c2ccc(C(C)(C)C)cc2)nn1C (stereo not given),inactive,–
COC(=O)[C@]12CCCCC=C1N(Cc1ccco1)C(=O)[C@H](CC(=O)NCCc1ccccc1OC)C2,inactive,–
CC(C)CNS(=O)(=O)c1ccc(CCC(=O)N2CCN(Cc3ccc4c(c3)OCO4)CC2)cc1,inactive,–
